From PubChem BioAssay
SMN2 splice up: enhancers of SMN2 splice variant expression. HEK293 SMN2-luciferase splicing reporter, luminescence, 30-36 h. Potency, µM (highest dose often 46.1 µM), without a hit: at the highest dose activity change, positive = activation, hits mostly activators. 210,000 tested, 2.8% active. AID 1458; further: % of control where 0% means no effect; nearly all actives have a fitted effect of over 55% in size
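HEK293 cells carry an SMN2 minigene-luciferase reporter in which exon 7 inclusion puts luciferase in frame. Cells were seeded at 2000 cells/well, attached for 10-12 hours, then exposed to compounds for 30-36 hours at 37C before ONE-Glo luminescence.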
NPC1 promoter act: activates the NPC1 promoter; Huh7 NPC1 promoter luciferase reporter, 24 h; Potency, µM (series often up to 9.22 µM), for inactives: at the highest dose activation, most hits filed as activators; 320,000 tested, 2.4% active; AID 485313; further: % of control where 0% means no effect; nearly all actives have a fitted effect of over 60% in size
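Compounds in DMSO were transferred onto Huh7 NPC1-luciferase reporter cells pre-incubated 2 h; after 24 h at 37 °C, Amplite reagent was dispensed and luminescence recorded 10 min later.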
FLuc modulator: counter-screen for miR-21 project: firefly luciferase inhibitors or activators; purified FLuc, Km substrates, luminescence inhibition; Potency, µM (titrated, usually from 57.5 µM), without a hit: at the highest dose activity change, negative = inhibition, actives largely listed as inhibitors; 360,000 tested, 6.9% active;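 further: plate controls were vehicle for no effect and reference inhibitor for full effect; nearly all actives have a fitted effect of over 55% in size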
Target sequence (P08659 whole entry, looked up): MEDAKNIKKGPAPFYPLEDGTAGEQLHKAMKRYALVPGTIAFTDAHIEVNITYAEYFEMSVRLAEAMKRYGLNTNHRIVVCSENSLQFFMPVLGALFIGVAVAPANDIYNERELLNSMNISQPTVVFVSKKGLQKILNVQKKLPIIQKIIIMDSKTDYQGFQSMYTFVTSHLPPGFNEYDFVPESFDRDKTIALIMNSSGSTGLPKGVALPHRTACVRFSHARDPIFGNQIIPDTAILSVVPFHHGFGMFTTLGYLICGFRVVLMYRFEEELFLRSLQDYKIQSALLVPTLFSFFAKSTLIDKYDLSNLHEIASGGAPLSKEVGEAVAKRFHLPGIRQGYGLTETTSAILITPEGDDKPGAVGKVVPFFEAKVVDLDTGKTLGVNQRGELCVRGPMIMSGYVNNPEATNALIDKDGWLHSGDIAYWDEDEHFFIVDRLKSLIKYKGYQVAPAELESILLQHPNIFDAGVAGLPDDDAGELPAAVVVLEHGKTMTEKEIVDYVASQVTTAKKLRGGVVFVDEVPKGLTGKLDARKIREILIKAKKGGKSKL
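Biochemical qHTS of compounds, final roughly 60 µM downward over six points, against 10 nM purified firefly luciferase using Km concentrations of substrates (10 uM D-luciferin, 10 uM ATP) in Tris acetate pH 7.5 buffer; luminescence output.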
Rab9 promoter act: activates the Rab9 promoter; AID 485297; Huh7 Rab9 promoter-luciferase reporter, luminescence, 24 h; 320,000 tested, 2.8% active; Potency, µM (titrated, usually from 9.22 µM), inactives show at the top dose activation, negative = inhibition, actives largely listed as activators; further: % of control where 0% means no effect; nearly all actives have a fitted effect of over 60% in size
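Using Huh7 cells stably transfected with Rab9 promoter–luciferase, compounds were incubated 24 h at 37 °C, 5% CO2; luciferase luminescence was read 10 min after reagent addition.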
ELG1 genotox: induces genotoxicity in HEK293T cells with luciferase-tagged ELG1; HEK293T ELG1-luciferase reporter, luminescence, 16 h; Potency, µM (titrated, usually from 46 µM), for inactives: at the top dose activity change, positive = activation, usual class: activators; 330,000 tested, 1.3% active; AID 504466; further: % of control where 0% means no effect; nearly all actives have a fitted effect of over 60% in size
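DMSO vehicle served as control against compound-treated ELG1-luciferase HEK293T cells; exposure lasted 16 hr at 37 °C and 5% CO2, followed by ONE-Glo luminescence detection after 30 min.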
ELG1 DNA repair: blocks ELG1-dependent DNA repair in HEK293T cells. Potency, µM (doses to about 46.1 µM), for the others: top-dose activity change, negative = inhibition, hits mostly inhibitors. HEK293T ELG1-luciferase reporter, luminescence, 16 h; DNA damage induced by 5-fluorouridine. 330,000 tested, 2.3% active; further: on the % scale 0 is the no-effect control and ±100 the full control effect; nearly all actives have a fitted effect of over 55% in size
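Reporter activity after DNA damage by 5-fluorouridine is monitored. Compound-treated cells incubate 16 hr at 37 °C, then ONE-Glo is added for 30 min before luminescence reading.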
* hit, by the source's call; ? = inconclusive; . = no result given; [ ] = dose if it differs, or a comment. A selection: hits, their analogues and other compounds. The true share with any hit is near 9.2%. The call rests on the fitted dose curve; in most records, active means well fitted curve in the direction sought with a large enough effect; inconclusive means small, poorly fitted or top-dose-only effect, or another doubt; inactive means no such curve, though single readings can be large; an effect the other way counts as inactive or inconclusive. Potency means the concentration at half of the fitted maximal effect.

SMILES	SMN2 splice up	NPC1 promoter act	FLuc modulator	Rab9 promoter act	ELG1 genotox	ELG1 DNA repair
CC(Sc1nnnn1-c1ccccc1)C(=O)NC1CCCC1 (stereo not given)	.	2.2%	0.3%	-0.9%	-4.3%	-0.5%
COc1ccc(Nc2nnc(SCC(=O)/C=C3/N(C)c4ccccc4C3(C)C)s2)cc1	-66.0%	-13.0%	?	-21.7%	-16.4%	25.9µM*
CCOC(CCn1c(SCC(=O)Nc2cc(C)on2)nc2ccccc2c1=O)OCC	11.2%	-2.2%	-1.6%	-6.0%	-3.7%	20.6µM*
COc1cccc(C=Nc2ccc(N3CCOCC3)cc2)c1O	.	3.7%	12µM*	15.3%	-3.0%	-5.4%
Cc1[nH]n(-c2nc(-c3ccccc3F)cc(=O)[nH]2)c(=O)c1CCO	0.1%	-0.3%	?	-2.7%	1.5%	0.5%
CSc1nnc(N2C(=O)C(O)=C(C(=O)c3ccc(C)o3)C2c2ccc(C)cc2)s1 (stereo not given)	.	0.631µM*	?	0.794µM*	1.3µM*	?
CCOC(=O)c1sc2nc(CSc3ccccc3)nc(N3CCC(C(N)=O)CC3)c2c1C	-7.2%	-9.1%	-7.3%	0.1%	-8.0%	18.3µM*
Cn1nnc(NC(=O)c2ccccc2F)n1	-1.9%	6.5%	-2.1%	1.2%	2.3%	19.8%
COc1ccccc1NC(=O)C1CCCN(S(=O)(=O)c2ccc(-n3cnnn3)cc2)C1 (stereo not given)	.	-0.5%	-2.5%	-2.0%	-18.2%	?
OC(COc1ccc(OCC(O)CN2CCCCCC2)cc1)CN1CCCCCC1 (stereo not given)	20.9%	2.1%	6.1%	3.6%	0.6%	13.1%
O=C(CSc1ncnc2scc(-c3ccccc3)c12)Nc1ccc(C(=O)O)cc1	.	-40.2%	21.3µM*	9.1%	4.7%	23.9%
Cc1ccc(-c2nn(-c3ccc(F)cc3F)c3c2cnc2ccc(F)cc23)cc1	.	.	2.5%	.	.	.
CCOC(=O)CSc1nnc2n(-c3ccccc3)c(=O)c3c4c(sc3n12)COC(C(C)C)C4 (stereo not given)	-4.2%	.	5.0%	.	.	.
Cc1ccn2cc(-c3cccc(NC(=O)c4cccs4)c3)nc2c1	?	19.0%	2.39µM*	?	-1.2%	-7.2%
O=c1[nH]c(-c2ccccn2)nc2sc(-c3ccccc3)cc12	8.91µM*	3.55µM*	2.13µM*	?	7.3µM*	?
O=C(Nc1ccc(C(=O)N2CCN(c3ccc(F)cc3)CC2)cc1)c1nsc2ccccc12	.	.	7.57µM*	.	.	.
COc1cccc(C(=O)NC2CC3CCCC(C2)N3CC(=O)Nc2ccccc2C(F)(F)F)c1 (stereo not given)	.	2.5%	-2.5%	2.1%	-38.8%	?
Nc1ncccc1OCc1ccc(Cl)c(Cl)c1	.	2.82µM*	7.57µM*	1.41µM*	?	?
COc1ccc(OC)c(C2=NOC(C(=O)NCc3ccco3)C2)c1 (stereo not given)	11.3%	-0.9%	-1.7%	-6.4%	3.1%	-12.3%
Brc1ccc2ncnc(Nc3ccc(N4CCOCC4)cc3)c2c1	-23.1%	27.4%	?	2.4%	-10.6%	6.51µM*
O=C(Nc1ccccc1Oc1ccccc1)c1cccs1	.	2.0%	6.1%	-1.9%	-5.9%	-8.0%
C=CCn1c(SCC(=O)NCc2ccccc2)nnc1-c1ccccc1O	?	-0.2%	-0.9%	-3.0%	-7.5%	18.4µM*
COc1cc2c(cc1NC(=O)COCC(=O)O)oc1ccccc12	.	-4.8%	16.9µM*	-2.8%	2.3%	4.1%
O=C1CCN(Cc2ccc([N+](=O)[O-])cc2)CCN1[C@H](CO)c1ccccc1	.	1.1%	-0.4%	-5.0%	-0.8%	-3.0%
Fc1ccc2c(Cl)c(-c3nnc(-c4cccs4)o3)sc2c1	4.47µM*	1.41µM*	0.19µM*	0.562µM*	0.651µM*	?
SMILES	SMN2 splice up	NPC1 promoter act	FLuc modulator	Rab9 promoter act	ELG1 genotox	ELG1 DNA repair
COc1cc(NC(=O)c2csc(N)n2)cc(C(=O)Nc2cccc(C(F)(F)F)c2)c1	.	20.8%	?	-21.5%	-14.4%	23.1µM*
Cc1ccc(NC(=O)CSc2nn(-c3ccccc3)c(=S)s2)cc1S(=O)(=O)N(C)C	-85.0%	-16.5%	-1.8%	-22.4%	1.9%	23.1µM*
CCC(=O)N1CCN(c2nc3ccc(Br)cc3s2)CC1	.	?	15.1µM*	?	?	?
CC(=O)Nc1sc(-c2ccc(Cl)cc2)nc1-c1ccccc1	.	-7.4%	-14.2%	-3.4%	1.0%	12.6%
O=C(NCCCc1ccccc1)c1cnc2n(c1=O)CCS2	17.8µM*	?	?	?	20.7%	?
O=C(Nc1ccc2c(c1)OCO2)N1CCN(c2ccc(F)cc2)CC1	22.2%	?	23.9µM*	?	12.5%	?
Cc1ccc(NC(=S)N/C(=N/S(=O)(=O)c2ccccc2)c2ccccc2)cc1	-1.1%	8.6%	10.7µM*	2.5%	23.1µM*	?
O=C(NCc1ccccc1C(F)(F)F)C1CC(c2ccc(C(F)(F)F)cc2)=NO1 (stereo not given)	.	-5.3%	5.8%	-1.3%	-0.8%	-1.2%
CCc1ccc(-n2nc3cc(C)c(NC(=O)c4cc(OC)cc(OC)c4)cc3n2)cc1	2.1%	.	1.35µM*	.	.	.
Cc1ccc(-c2noc(CN(C(=O)CCCCCN3C(=O)c4ccccc4C3=O)C(C)C)n2)cc1	-34.2%	-3.5%	-0.7%	0.3%	-10.9%	18.4µM*
Cc1cc(C)cc(C(=O)NCCCc2ccccc2)c1	-2.3%	-0.7%	-12.0%	-1.2%[1.84 µM]	1.5%	1.2%
C/C(=N/NC(=O)c1ccccn1)c1ccc(O)cc1	.	3.55µM*	23.9µM*	2.82µM*	16.4µM*	?
CCOC(=O)N1CCN(C(=O)CCc2ccc(S(=O)(=O)NCCc3ccccc3)cc2)CC1	-24.2%	0.0%	2.0%	0.6%	3.7%	14.6µM*
CC(=O)c1ccc(S(=O)(=O)N2CCN(CC(=O)Nc3ccccc3C(=O)NC3CC3)CC2)cc1	.	-7.8%	1.3%	0.7%	-3.6%	?
CCc1cccc(C)c1NC(=O)CN1CCN(Cc2ccccc2Cl)S1(=O)=O	.	.	-2.8%	.	.	.
Cc1c(C(=O)Nc2ccccc2)csc1-c1ccccc1	12.6µM*	1.12µM*	0.213µM*	0.708µM*	3.66µM*	?
C/C(=N/NC(=O)c1ccccn1)c1ccco1	?	0.891µM*	5.36µM*	0.501µM*	16.8%	?
Cc1noc(NS(=O)(=O)c2ccc(NC(=O)c3ccc(Br)cc3)cc2)c1C	-1.4%	.	21.3µM*	.	.	.
CCN(c1ccccc1)S(=O)(=O)c1ccc(C(=O)N2CCN(c3ccccc3)CC2)cc1	.	.	.	.	-2.3%	?
O=C(CSc1nc2ccccc2s1)N1CCCCC1	20µM*	2.82µM*	23.9µM*	3.55µM*	?	?
COc1ccc(CNC(=O)Cc2c(C)c3cc4c(C)coc4cc3oc2=O)cc1OC	-9.7%	.	-6.4%	.	.	.
O=C(C1=C(c2ccccc2)C(=O)c2ccccc2C1=O)c1ccccc1	-108.7%	-0.9%	4.7%	-3.1%	-10.7%	6.51µM*
